Assay outcomes deposited in PubChem by National Center for Advancing Translational Sciences (NCATS).
IL-1B inflam inh = qHTS for Inhibitors of Inflammasome Signaling: IL-1-beta AlphaLISA Primary Screen | 360,000 tested, 4.7% active | AID 743279, 2014 | THP-1 LPS/ATP IL-1B secretion, AlphaLISA, 16 h; hits give low values | activity change, % at 57.5 µM; in the data active = activity change below about -50%; inconclusive = mostly about -30% to -49%; also: % is scaled to controls: 0 for no effect and ±100 for the full control effect
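Secreted IL-1B measured by AlphaLISA bead assay after 16 h compound exposure of THP-1 cells; compounds (final up to 57.5 uM) added 1 h before LPS (250 ng/mL) and ATP (1.25 mM) stimulation; lower signal means less secretion.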
ClpP mod = qHTS Assay for Activators of ClpP. ATP-dependent Clp protease proteolytic subunit (Bacillus subtilis (strain 168)), P80244. 340,000 tested, 1.9% active. purified B. subtilis ClpP, FRET peptide cleavage, 20 min. AID 651965, 2013. Potency, µM (doses to about 57.5 µM), inactives show top-dose activity change, negative = active; active = well fitted falling curve with a large enough effect; inconclusive = small, poorly fitted or top-dose-only effect; inactive = no such curve, though single readings can be large or run the other way; also: potency is read from the fitted curve at half-maximal effect; the source files actives as falling curves though it sought activators and does not explain the sign; nearly all actives have a fitted effect of over 65% in size
Target sequence (P80244 whole entry, looked up): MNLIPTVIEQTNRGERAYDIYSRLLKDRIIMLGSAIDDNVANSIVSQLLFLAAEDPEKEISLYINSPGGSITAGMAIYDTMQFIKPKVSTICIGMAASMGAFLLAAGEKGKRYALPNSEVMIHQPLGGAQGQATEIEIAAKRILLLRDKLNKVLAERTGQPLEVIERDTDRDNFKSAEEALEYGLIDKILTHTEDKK
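FRET quenching reversal measured ClpP activation: 10 microg/mL B. subtilis ClpP at pH 8 with the FRET-FV decapeptide, read at 430 nm after 320 nm excitation. The 20-min minus 0-min signal was scaled between DMSO/no-enzyme wells and ADEP (5.8 microM final).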
D3 ag = qHTS of D3 Dopamine Receptor Agonist: qHTS; D(3) dopamine receptor (Homo sapiens), P35462; D3R DiscoveRx beta-arrestin cells, luminescence, 90 min; max activation, %; 410,000 tested, 0.58% active; AID 652048, 2013; in the data active = max activation above about 30%; also: 0% is about no effect
Target sequence (P35462 whole entry, looked up): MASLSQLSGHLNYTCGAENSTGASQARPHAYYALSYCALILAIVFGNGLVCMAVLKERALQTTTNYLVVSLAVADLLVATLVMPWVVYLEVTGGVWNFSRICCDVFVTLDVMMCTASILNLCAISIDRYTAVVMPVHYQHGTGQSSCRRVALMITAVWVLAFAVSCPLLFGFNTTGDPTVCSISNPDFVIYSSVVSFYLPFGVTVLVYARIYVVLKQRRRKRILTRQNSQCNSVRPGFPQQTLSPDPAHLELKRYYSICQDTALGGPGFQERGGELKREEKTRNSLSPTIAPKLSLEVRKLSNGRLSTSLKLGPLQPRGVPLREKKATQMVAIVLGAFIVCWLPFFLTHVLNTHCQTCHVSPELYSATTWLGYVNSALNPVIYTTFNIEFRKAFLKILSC
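Agonist mode: compounds and dopamine controls were applied to plated cells for 90 min at 37 degrees C after an overnight attachment at 1500 cells/well. Luminescent read-out followed 30 - 60 minutes at room temperature with DiscoveRx detection reagent.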
DT40 TDP1 CPT = qHTS for Inhibitors of human tyrosyl-DNA phosphodiesterase 1 (TDP1): qHTS in cells in presence of CPT; chicken DT40 Tdp1-/-;hTDP1 cells + 20 nM CPT, ATP luminescence, 48 h; 420,000 tested, 12% active; Potency, µM (doses to about 46.2 µM), without a hit: at the highest dose activity change, negative = growth inhibition, usual class: inhibitors; also: potency is read from the fitted curve at half-maximal effect; % is scaled to controls: 0 for no effect and ±100 for the full control effect; nearly all actives have a fitted effect of over 55% in size
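Chicken DT40 Tdp1-/- cells stably complemented with human TDP1 were seeded at 400 cells/well in medium containing 20 nM camptothecin, exposed to pin-transferred compounds, and grown at 37 °C for at least 48 hr. Viability was read as ATP luminescence.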
D3 antag = qHTS of D3 Dopamine Receptor Antagonist: qHTS | D3R cells, DiscoveRx beta-arrestin luminescence, antagonist mode; hits give low values | D(3) dopamine receptor (Homo sapiens), P35462 | max response, negative = inhibition, % | 360,000 tested, 2.5% active; in the data active = max response below about -50%; inconclusive = no clear call, values can overlap the other calls; also: % is scaled to controls: 0 for no effect and ±100 for the full control effect
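Cells expressing the human receptor were seeded at 1500 cells/well, incubated overnight at 37 degrees C in 5% CO2, then exposed to library compounds with dopamine controls for 90 minutes at 37 degrees C before luminescent detection.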
DT40 TDP1 no CPT = qHTS for Inhibitors of human tyrosyl-DNA phosphodiesterase 1 (TDP1): qHTS in cells in absence of CPT. DT40 Tdp1-/- hTDP1 cells, no CPT, ATP luminescence, 48 h. Potency, µM (series often up to 46.2 µM), for the others: top-dose activity change, negative = growth inhibition, hits mostly inhibitors. AID 686978, 2013. 420,000 tested, 15% active; also: potency is read from the fitted curve at half-maximal effect; % is scaled to controls: 0 for no effect and ±100 for the full control effect; nearly all actives have a fitted effect of over 55% in size
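DT40 Tdp1-/-;hTDP1 cells, no CPT (DMSO vehicle only), 400 cells/well; compounds pin-transferred; ≥48 hr, 37 °C; CellTiter-Glo 30 min RT dark, luminescence read.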
* hit, by the source's call; [ ] = another dose, or the depositor's remark. Rows were chosen to be rich in hits. Some 21% of all compounds tested hit in one or more screens of this group. Unless noted, calls follow the shape of the dose curve; as a rule, active = well fitted inhibition curve with a large enough effect; inconclusive = small, poorly fitted or top-dose-only effect; inactive = flat fitted curve, though single readings scatter.

For Cc1nn(Cc2ccc(Cl)cc2)c(C)c1NC(=O)CSc1n[nH]c(C)c1[N+](=O)[O-] the results were IL-1B inflam inh 7, ClpP mod 1%, D3 ag -14, DT40 TDP1 CPT 26µM*, D3 antag 10 and DT40 TDP1 no CPT 21µM*.
Screening CCC1CN(Cc2cccn2-c2ccccn2)Cc2cc(OC)ccc2O1 (stereo unspecified) returned DT40 TDP1 CPT -9%[9.04 µM] and DT40 TDP1 no CPT inconclusive.
Screening O=C1OC2(c3ccccc31)c1cc(I)c(O)c(I)c1Oc1c2cc(I)c(O)c1I returned D3 ag -34, DT40 TDP1 CPT -30% and DT40 TDP1 no CPT inconclusive.
`Cc1cc(C)cc(N2CC(C(=O)NC3CCCCC3)CC2=O)c1` (stereo unspecified) gave IL-1B inflam inh -20, D3 ag -8, DT40 TDP1 CPT 16%, D3 antag -5 and DT40 TDP1 no CPT -6%.
`COc1ccc(CNC(=O)Cn2c(=O)c3cccn3c3cccnc32)cc1` gave ClpP mod -28%, D3 ag 3, DT40 TDP1 CPT -5% and DT40 TDP1 no CPT -27%.
`COc1ccc(CNc2nn3c(-c4cccc(C(=O)N(C)C)c4)cnc3s2)cc1` gave IL-1B inflam inh inconclusive, ClpP mod 0%, D3 ag 11, DT40 TDP1 CPT 23µM*, D3 antag 21 and DT40 TDP1 no CPT 18µM*.
For COc1ccc(C2c3ccc4ccccc4c3Oc3ncn(CCCN(C)C)c(=N)c32)cc1 (stereo unspecified) the results were IL-1B inflam inh -95*, D3 ag -10, DT40 TDP1 CPT 12µM*, D3 antag -25 and DT40 TDP1 no CPT 4.6µM*.
For COc1ccc2cc3cc(C(=O)NCCN4CCN(c5ccccc5F)CC4)oc3nc2c1 the results were IL-1B inflam inh -18, ClpP mod 1%, D3 ag 10, DT40 TDP1 CPT inconclusive, D3 antag -9 and DT40 TDP1 no CPT 16µM*.
Cc1ccc(S(=O)(=O)N(C)c2ccc(C(=O)N3CCc4ccccc4C3)cc2)cc1 was read as IL-1B inflam inh -62*, ClpP mod 0%, D3 ag 1, DT40 TDP1 CPT inconclusive, D3 antag 3 and DT40 TDP1 no CPT inconclusive.
For CC(=O)OC1(C(C)=O)CCC2C3CC4OC45CC(O)CCC5(C)C3CCC21C (stereo unspecified) the results were IL-1B inflam inh 24, D3 ag 11, DT40 TDP1 CPT 1%, D3 antag -9 and DT40 TDP1 no CPT -17%.
Cc1ccc2c(c1)C(c1ccccc1)N(C(=O)Cc1ccc(F)cc1)CC(=O)N2 (stereo unspecified) was read as ClpP mod 1%, D3 ag 4, DT40 TDP1 CPT inconclusive and DT40 TDP1 no CPT inconclusive.
For CC(C(=O)OCC(=O)c1cccc([N+](=O)[O-])c1)N1C(=O)C2C3C=CC(C3)C2C1=O (stereo unspecified) the results were IL-1B inflam inh 29, D3 ag 11, DT40 TDP1 CPT -13%, D3 antag 8 and DT40 TDP1 no CPT -19%.
Cc1cccc(CCNC(=O)c2ccc3c(c2)nc2n3CCCCC2)c1 was read as ClpP mod 0%, D3 ag 23, DT40 TDP1 CPT 21µM* and DT40 TDP1 no CPT inconclusive.
Screening CCOCCCn1c(=NC(=O)c2cccs2)c(C#N)cc2c(=O)n3ccccc3nc21 returned IL-1B inflam inh 52, ClpP mod -1%, D3 ag -2, DT40 TDP1 CPT -4%, D3 antag -19 and DT40 TDP1 no CPT -26%.
For N#Cc1nc(-c2ccco2)oc1NCc1ccco1 the results were IL-1B inflam inh -16, ClpP mod 3.2µM*, D3 ag 8, DT40 TDP1 CPT inconclusive, D3 antag 5 and DT40 TDP1 no CPT -24%.
`CCOc1ccc2nc(NC(=O)C3CCCN(S(=O)(=O)c4cccs4)C3)sc2c1` (stereo unspecified) gave IL-1B inflam inh -58*, ClpP mod -14%, D3 ag -13, DT40 TDP1 CPT inconclusive, D3 antag -15 and DT40 TDP1 no CPT inconclusive.
`COc1ccc(/C=C/C=C2\N=C(SC)SC2=O)cc1` gave IL-1B inflam inh -5, ClpP mod 1%, D3 ag -4, DT40 TDP1 CPT 23µM*, D3 antag -10 and DT40 TDP1 no CPT 29µM*.
For C[C@@H]1CCC(=O)N(C[C@@H](C)CSc2ccccc2)CC1 the results were IL-1B inflam inh 3, ClpP mod 0%, D3 ag 1, DT40 TDP1 CPT inconclusive, D3 antag -13 and DT40 TDP1 no CPT inconclusive.
For Cn1ncc([N+](=O)[O-])c1C(=O)Nc1ccc(C2CCCCC2)cc1 the results were IL-1B inflam inh 0, D3 ag -14, DT40 TDP1 CPT inconclusive, D3 antag -14 and DT40 TDP1 no CPT inconclusive.
For CCOC(=O)c1ccc(-c2ccc(-c3cc(=O)oc4cc(OC)c(OC)c(OC)c34)cc2)cc1 the results were IL-1B inflam inh 6, ClpP mod -5%, D3 ag -6, DT40 TDP1 CPT 18µM*, D3 antag 18 and DT40 TDP1 no CPT 18µM*.
`O=C(CSc1nncn1-c1ccccc1)Nc1ccc(N2CCOCC2)cc1` gave IL-1B inflam inh -6, ClpP mod 0%, D3 ag -3, DT40 TDP1 CPT 23µM*, D3 antag 6 and DT40 TDP1 no CPT 13µM*.
For Cc1cccc(C)c1OCc1cc(C(=O)N2CCN(Cc3nccn3C)CC2)no1 the results were IL-1B inflam inh 2, ClpP mod 3%, D3 ag 8, DT40 TDP1 CPT -12%, D3 antag -11 and DT40 TDP1 no CPT -14%.
CCOc1ccc(CCNC(=O)CN2C(=O)c3cccnc3Oc3ccc(C)cc32)cc1OCC was read as IL-1B inflam inh 12, ClpP mod 1%, D3 ag -1, DT40 TDP1 CPT 21µM*, D3 antag 13 and DT40 TDP1 no CPT inconclusive.
